Results filed as inconclusive are left out. Values without a mark were called inactive. Activity calls are given as the source filed them. Unless noted, calls come from the whole dose curve; as a rule, active = well fitted curve in the direction sought with a large enough effect; inconclusive = small, poorly fitted or top-dose-only effect, or another doubt; inactive = no such curve, though single readings can be large; an effect the other way counts as inactive or inconclusive.

Assay [1] has as its target Aldehyde dehydrogenase, mitochondrial (Homo sapiens) (UniProt P05091). Nature of the assay: qHTS for Inhibitors of the Aldehyde Dehydrogenase Family (ALDH2) Confirmatory screens (AID 2061303; active = well fitted inhibition curve with a large enough effect; title and protocol of this record describe different tests; note: nearly all actives have a fitted effect of over 45% in size; note: potency is the fitted concentration of half-maximal effect).
Assay [2] has the same target. In words: qHTS for Inhibitors of the Aldehyde Dehydrogenase Family (ALDH2) Primary screen (AID 2061308). Note: nearly all actives have a fitted effect of over 55% in size. Note: potency is the fitted concentration of half-maximal effect.
Assay [3] concerns the target Retinaldehyde dehydrogenase 3 (Homo sapiens) (UniProt P47895). In words: qHTS for Inhibitors of the Aldehyde Dehydrogenase Family (ALDH1A3) Primary screen (AID 2061315).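 Note: plate controls were DMSO vehicle for no effect and reference inhibitor for full effect.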
In assay [4] the target is Aldehyde dehydrogenase 1A1 (Homo sapiens) (UniProt P00352). Nature of the assay: qHTS for Inhibitors of the Aldehyde Dehydrogenase Family (ALDH1A1) Confirmatory screens (AID 2061316). Note: potency is the fitted concentration of half-maximal effect; nearly all actives have a fitted effect of over 65% in size.
For assay [5], the target named is Retinaldehyde dehydrogenase 3 (Homo sapiens) (UniProt P47895). In words: qHTS for Inhibitors of the Aldehyde Dehydrogenase Family (ALDH1A3) Validation screen (AID 2061312). Note: % is set by controls: 0 for no effect and ±100 for the full control effect; nearly all actives have a fitted effect of over 45% in size.
Assay [6] can be described thus: BET inhibitor-based combinations targeting novel dependencies in MECOM-rearranged (r) AML: SET-2 cell line (AID 2202231).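 Note: plate controls were DMSO treated cells for no effect and wells without cells for full effect; nearly all actives have a fitted effect of over 35% in size.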 The following applies: SET-2 AML cells viability, CellTiter-Glo luminescence, 48 h; viability: active compounds read low, series mostly up to about 46 µM. Put shortly: (§1)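 Cells were plated at 500 per well and exposed to an 11-point dose series of each drug for 48 hr. Viability was measured by CellTiter-Glo luminescence, normalized to DMSO and empty-well controls, and summarized as AUC and per-cell-line Z-AUC.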

The nature of assay [7]: BET inhibitor-based combinations targeting novel dependencies in MECOM-rearranged (r) AML: MV-4-11 cell line (AID 2202233). Note: nearly all actives have a fitted effect of over 45% in size. Note: potency is the fitted concentration of half-maximal effect. Put shortly: (§2)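 Activity is given as area under the curve and as Z-AUC, mean-centred within each cell line. It comes from 11-point dose curves normalized to DMSO and empty wells. CellTiter-Glo luminescence was read after 48 hr drug exposure of 500 cells/well.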

Assay [8] is described as follows: BET inhibitor-based combinations targeting novel dependencies in MECOM-rearranged (r) AML: HNT-34 cell line (AID 2202234). Note: nearly all actives have a fitted effect of over 35% in size. Note: potency is the fitted concentration of half-maximal effect. In outline:
as §2

A short description of assay [9]: BET inhibitor-based combinations targeting novel dependencies in MECOM-rearranged (r) AML: UCSD-AML1 cell line (AID 2202235).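 Note: series mostly up to about 46 µM; plate controls were DMSO vehicle wells for no effect and blank wells for full effect; nearly all actives have a fitted effect of over 40% in size.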 In outline:
as §2

The nature of assay [10]: BET inhibitor-based combinations targeting novel dependencies in MECOM-rearranged (r) AML: AML-191 cell line (AID 2202236;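 note: plate controls were vehicle wells for no effect and wells without cells for full effect; nearly all actives have a fitted effect of over 35% in size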). Put shortly:
as §1

Assay [11] can be described thus: BET inhibitor-based combinations targeting novel dependencies in MECOM-rearranged (r) AML: OCI-AML3 cell line (AID 2202232).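 Note: series mostly up to about 46 µM; plate controls were DMSO vehicle wells for no effect and wells without cells for full effect; nearly all actives have a fitted effect of over 35% in size.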 The following applies: Potency: OCI-AML3 viability. In outline:
as §1

Assay [12] in a line: BET inhibitor-based combinations targeting novel dependencies in MECOM-rearranged (r) AML: AML-194 cell line (AID 2202237;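 note: plate controls were vehicle wells for no effect and wells without cells for full effect; nearly all actives have a fitted effect of over 40% in size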). Put shortly:
as §1

Regarding `c1cc(NCCc2c[nH]c3ccccc23)cc(Nc2ccncc2)c1`, the Potency in assay [1] was 25.1 µM (active); in [2] it was 10 µM (active); in [4], 11.3 µM (active). For the same compound, the Potency result in assay [3] is “inactive”.
For `Cc1ccc2nc3sc(C(=O)NC4CCCCC4)cc3cc2c1`, the Potency entry in assay [1], in assay [2] and in assay [3] was “inactive” throughout.
`O=C(NCCCn1ccnc1)c1cc(-c2ccco2)on1`: the Potency result in assay [2], in assay [5] and in [3] was “inactive” in each case.
Take `CN1CCC(COc2cnc(-c3cccc(Cn4nc(-c5cccc(C#N)c5)ccc4=O)c3)nc2)CC1`: the Potency entry in [2], in assay [5], in assay [3], in assay [8], in [9] and in [10] was “inactive” in each case. In addition, the viability in assay [6] was 115%. For the same compound, in assay [7], the Potency is 5.9 µM (active).
For `O=C(NCc1cccc(O)c1)c1cc2cc(F)ccc2[nH]1`, the Potency entry in [2], in assay [5] and in assay [3] was “inactive” in each case.
As to `N[C@@H](CC(=O)N1CCn2c(nnc2C(F)(F)F)C1)Cc1[nH]nc2c(F)c(F)ccc12`, the Potency result in assay [2], in [5] and in assay [3] was “inactive” in each case.
As to `CC1(C)CC(NC(=O)C(=O)Nc2ccc(Br)cc2)CC(C)(C)N1`, the Potency entry in assay [2], in assay [5] and in [3] was “inactive” throughout.
Turning to `C=CCCN1CCC2(CC1)CN(C(=O)c1c(F)cccc1F)c1ccc(Cl)cc12`, the Potency entry in assay [2], in assay [5] and in assay [3] was “inactive” each time.
`NC(=O)c1cccc2[nH]c(-c3ccc(C4CCCN4)cc3F)nc12` (centres undefined): the Potency entry in assay [2], in assay [5] and in assay [3] was “inactive” throughout.
Take `CCNC1(C(N)=O)CCN(c2ncnc3c2nc(-c2ccccc2Cl)n3-c2ccc(Cl)cc2)CC1`: the Potency entry in assay [2], in assay [5], in assay [3], in assay [11] and in assay [9] was “inactive” throughout. Also, the Potency in assay [8] was 26.3 µM (active).
Take `C=CC(C)(O)CC/C=C(\C)C(=O)O[C@@H]1[C@@H](O)[C@H](OC(C)(C=C)CC/C=C(\C)C(=O)O[C@@H]2O[C@H](CO)[C@@H](O)[C@H](O)[C@H]2O)O[C@H](CO)[C@H]1OC(=O)/C(C)=C/CCC(C)(O)C=C` (some centres undefined): the Potency result in [2] and in assay [3] was “inactive” in each case.
`Cc1occc(=O)c1O[C@@H]1O[C@H](CO[C@@H]2OC[C@](O)(CO)[C@H]2O)[C@@H](O)[C@H](O)[C@H]1O`: the Potency result in [2] and in assay [3] was “inactive” throughout.
In the case of `C=C1CCN([C@H](C)[C@](O)(Cn2cncn2)c2ccc(F)cc2F)CC1`, the Potency entry in assay [2], in [5] and in assay [3] was “inactive” throughout.
For `CCCCOc1cc(C(=O)OCCN(CC)CC)ccc1N`, the Potency entry in [2], in [5] and in assay [3] was “inactive” throughout.
Regarding `CC(C)(C)c1ccc(C(=O)Nc2cc(Cl)c(Br)cc2C(=O)O)cc1`, the Potency entry in [2] and in [3] was “inactive” in each case.
With `CCC(C)/C=C(C)/C=C/C1=CC2=C(Cl)C(=O)C(C)(OC(C)=O)C(=O)C2=CN1CCCC(=O)O` (centres undefined), the Potency result in assay [2] and in [3] was “inactive” in each case.
In the case of `C/C=C(\C)C(=O)O[C@H]1[C@H](O)[C@]2(COC(C)=O)[C@H](O)C[C@]3(C)C(=CCC4[C@@]5(C)CC[C@H](O[C@@H]6O[C@H](C(=O)O)[C@@H](O[C@@H]7O[C@H](CO)[C@@H](O)[C@H](O)[C@H]7O)[C@H](O)[C@H]6O[C@@H]6O[C@H](CO)[C@@H](O)[C@H](O)[C@H]6O)[C@](C)(CO)C5CC[C@]43C)[C@@H]2CC1(C)C` (some centres undefined), the Potency entry in assay [2] and in [3] was “inactive” each time.
Turning to `O=C(NCC1(N2CCN(c3ccccc3)CC2)CCOCC1)c1cccnc1Sc1ccccc1`, the Potency result in [2], in [5] and in assay [3] was “inactive” in each case.
As to `C[C@@H]1CN(Cc2ccccc2)C[C@H]1c1nc2c(cnn2C2CCOCC2)c(=O)[nH]1`, the Potency entry in assay [2] and in assay [3] was “inactive” in each case.
For `Cn1c(=O)cc(N2CCCC(N)C2)n(Cc2ccccc2C#N)c1=O` (centres undefined), the Potency entry in assay [2], in assay [5] and in [3] was “inactive” each time.
With `O=C(NCCCc1ccccc1)C1CCC(CNS(=O)(=O)c2cccc3nsnc23)CC1` (centres undefined), the Potency entry in assay [2], in assay [5] and in assay [3] was “inactive” throughout.
With `O=C(O)CC1CCC(c2ccc(-c3ccc(Nc4ccc(C(F)(F)F)nc4)cn3)cc2)CC1` (centres undefined), the Potency result in assay [2], in assay [5], in assay [3], in [11], in assay [7] and in assay [9] was “inactive” each time. Further, the Potency entry in assay [10] and in assay [12] was “inactive” each time. In assay [6], the viability was 114%.
Regarding `CC(C)Oc1ccc(-c2cnc3c(-c4ccnc5ccccc45)cnn3c2)cc1`, the Potency entry in assay [2], in assay [5] and in [3] was “inactive” throughout.
Consider `C[C@]12CC[C@@H]3c4ccc(O)cc4CC[C@H]3[C@@H]1CC[C@@H]2OC(=O)CCC1CCCC1`, for which the Potency entry in assay [2], in assay [5] and in assay [3] was “inactive” throughout.
In the case of `O=S(=O)(NC1CCC(c2cc(F)ccc2F)(S(=O)(=O)c2ccc(Cl)cc2)CC1)C(F)(F)F` (centres undefined), the Potency result in [2], in assay [5] and in assay [3] was “inactive” each time.
In the case of `O=C1CCC(=O)N(O)CCCCCNC(=O)CCC(=O)N(O)CCOCCNC(=O)CCC(=O)N(O)CCCCCN1`, the Potency result in [2] and in assay [3] was “inactive” throughout.
Consider `Fc1ccc2c(CCNCc3cccc(OCC(F)(F)C(F)F)c3)c[nH]c2c1`, for which the Potency result in [2], in assay [5] and in assay [3] was “inactive” throughout.

The values are drawn from PubChem BioAssay (NCATS).
